The whole screen tested about 190,000 compounds, of which about 4,000 (2.1%) were called active. Cut-off read from the data, not from the text of the source: active = inhibition above about 58%; inactive = the rest, inconclusive results apart; tested in S. cerevisiae. This excerpt belongs to a sample that is enriched for actives.
Test: growth inhibition of WT strain, primary screen, mitochondrial fusion inhibitor project, WT and mutant strains, chemical genetic (AID 1362)
Settings: mitochondrial fusion phenotypic screen, at 10 µM
[1] = WT strain, growth inhibition, stronger effect = higher value

CCCCCCCCc1c(O)nc(-n2[nH]c(C)c(CCO)c2=O)[nH]c1=O
inhibition [1]: -1.35% (inactive)
inhibition (mutant strain inhibition): -2.06%

COCCCNC(=O)Cn1c(=O)n(Cc2ccccc2Cl)c(=O)c2cc(OC)c(OC)cc21
inhibition [1]: -6.28% (inactive)
inhibition (mutant strain inhibition): 4.75%

Cc1cc([N+](=O)[O-])nn1CCCC(=O)Nc1cccnc1Cl
inhibition [1]: -5.91% (inactive)
inhibition (mutant strain inhibition): -23.5%

CCN(CC)S(=O)(=O)c1ccc(Cl)c(NC(=O)c2ccncc2)c1
inhibition [1]: -7.6% (inactive)
inhibition (mutant strain inhibition): -15.4%

COC(=O)C1C(=O)NCC1c1ccc(C)cc1 (stereo not given)
inhibition [1]: 19.4% (inactive)
inhibition (mutant strain inhibition): 13.7%

O=C(O)c1ccc(NC(=O)c2cccs2)cc1
inhibition [1]: -8.36% (inactive)
inhibition (mutant strain inhibition): 1.63%

CCOC(=O)N1CCN(C(=O)Cn2cnc3ccccc3c2=O)CC1
inhibition [1]: -8.2% (inactive)
inhibition (mutant strain inhibition): -9.03%

N#CCSc1nn(-c2ccc(F)cc2)c(=S)s1
inhibition [1]: 4.11% (inactive)
inhibition (mutant strain inhibition): -30.5%

Cc1ccc(-n2cc(CN(C)Cc3nccn3C)c(-c3cccc(C)c3)n2)cc1
inhibition [1]: 78.8% (active)
inhibition (mutant strain inhibition): 64.6%

CC(C)(C)NC(=O)CN1CCC(NC(=O)C23CC4CC(CC(C4)C2)C3)CC1
inhibition [1]: -5.35% (inactive)
inhibition (mutant strain inhibition): -4.48%

COc1ccccc1CSc1ncc(-c2ccc([N+](=O)[O-])cc2)[nH]1
inhibition [1]: 63.4% (active)
inhibition (mutant strain inhibition): 30.7%

Cc1ccc(C(=O)/C=C/c2c(C)nn(-c3ccccc3)c2Cl)cc1
inhibition [1]: 59.5% (active)
inhibition (mutant strain inhibition): -6.72%

O=C(CN1C(=O)/C(=C\c2ccc(C(F)(F)F)cc2)Sc2ccccc21)NCc1ccco1
inhibition [1]: 49% (inactive)
inhibition (mutant strain inhibition): 3.15%

CCOC(=O)C1CCc2nc3ccccc3c(=O)n21 (stereo not given)
inhibition [1]: 96.7% (active)
inhibition (mutant strain inhibition): 18.1%

CCn1c(SCC(=O)Nc2cc(C)c(Cl)cc2OC)nnc1-c1ccco1
inhibition [1]: 23% (inactive)
inhibition (mutant strain inhibition): 32.2%

Cc1nn(-c2ccccn2)c2c1C(c1ccncc1)C1=C(CC(C)(C)CC1=O)N2 (stereo not given)
inhibition [1]: -4.23% (inactive)
inhibition (mutant strain inhibition): -14.9%

Cc1csc(Nc2ccc(Cl)cc2)[n+]1-c1ccc(Cl)cc1
inhibition [1]: 78.4% (active)
inhibition (mutant strain inhibition): 70%

CC(=O)N(CCCN(C)C)c1nc2ccc(C)cc2s1
inhibition [1]: -12.7% (inactive)
inhibition (mutant strain inhibition): -0.04%

O=C(Cn1c(N2CCN(C/C=C/c3ccccc3)CC2)nc2ccccc21)c1ccccc1
inhibition [1]: 45.1% (inactive)
inhibition (mutant strain inhibition): 41.5%

Cc1nc(N2CCN(c3ccccn3)CC2)c2c(C)c(C(=O)Nc3ccc(F)cc3)sc2n1
inhibition [1]: 38.7% (inactive)
inhibition (mutant strain inhibition): 11.3%

Cc1nc2ccccc2nc(C)c1=NOCc1ccc(Cl)cc1Cl
inhibition [1]: 67.9% (active)
inhibition (mutant strain inhibition): 2.92%

COc1cccc(N2CCN(C(=O)Nc3ccc4c(c3)NC(=O)CO4)CC2)c1
inhibition [1]: 43.7% (inactive)
inhibition (mutant strain inhibition): 41.7%

O=C(COc1ccccc1[N+](=O)[O-])NC1CC1
inhibition [1]: -0.95% (inactive)
inhibition (mutant strain inhibition): 8.16%

O=C(N/N=C/C=C/c1ccco1)c1cccs1
inhibition [1]: -12.2% (inactive)
inhibition (mutant strain inhibition): -0.62%

Cc1ccc(OCc2n[nH]c(=S)n2-c2ccc(C)cc2)cc1
inhibition [1]: 69.9% (active)
inhibition (mutant strain inhibition): 60.1%

CC(NC(=S)Nc1ccc(OC(F)F)cc1)c1ccc(F)cc1 (stereo not given)
inhibition [1]: 42.7% (inactive)
inhibition (mutant strain inhibition): -13.6%

CC(=O)c1cccc(-n2nnnc2SCC(=O)NNC(=O)C2CCCCC2)c1
inhibition [1]: 6.05% (inactive)
inhibition (mutant strain inhibition): 12.8%

COc1ccc(-c2cc(-c3ccc(N)cc3)nc(N)c2C#N)cc1OC
inhibition [1]: 42.1% (inactive)
inhibition (mutant strain inhibition): -0.07%

S=C(NN=C1CCN(Cc2ccccc2)CC1)NC1CCCCC1
inhibition [1]: 38.9% (inactive)
inhibition (mutant strain inhibition): 25%

O=C(OCC(=O)c1cccs1)C1=COCCO1
inhibition [1]: 9.96% (inactive)
inhibition (mutant strain inhibition): 20.9%

O=c1cc(N2CCN(Cc3ccccc3)CC2)c(-c2ccccc2)n[nH]1
inhibition [1]: -12.8% (inactive)
inhibition (mutant strain inhibition): -10.6%

Cc1coc(C)c1C(=O)CC1(O)C(=O)N(C)c2ccc(Cl)cc21 (stereo not given)
inhibition [1]: 5.13% (inactive)
inhibition (mutant strain inhibition): 0.33%

CCOC(=O)c1sc(=NC(=O)/C=C/c2cccs2)n(C)c1C
inhibition [1]: 11.4% (inactive)
inhibition (mutant strain inhibition): -7.32%

COc1ccc(Cn2c(=O)cc(C)[nH]c2=S)cc1
inhibition [1]: -15.8% (inactive)
inhibition (mutant strain inhibition): -20.1%

COc1cccc(C2c3[nH]c4ccccc4c3CCN2Cc2cccc(C)n2)c1 (stereo not given)
inhibition [1]: 40.2% (inactive)
inhibition (mutant strain inhibition): 33.8%

CCc1cccc(C)c1NC(=S)N(CCCN1CCN(C)CC1)Cc1cccs1
inhibition [1]: 4.55% (inactive)
inhibition (mutant strain inhibition): 8.76%

CCCN(CC(=O)Nc1ccc(OC)c(OC)c1)CC(=O)Nc1ccc(F)c(F)c1F
inhibition [1]: 4.56% (inactive)
inhibition (mutant strain inhibition): 28.4%

CCC(C(=O)OCC(=O)Nc1ccccc1-c1ccccc1)c1ccccc1 (stereo not given)
inhibition [1]: 70.9% (active)
inhibition (mutant strain inhibition): -2.32%

CCOCCCn1c(NN)nc2ccccc2c1=O
inhibition [1]: 4.28% (inactive)
inhibition (mutant strain inhibition): 1.61%

CCC(C)(C)c1ccc(Oc2ccc(NC(=O)COC(=O)C3=COCCO3)cc2)cc1
inhibition [1]: 60.5% (active)
inhibition (mutant strain inhibition): 33.7%

COc1ccccc1N1CCN(CC(=O)NCCc2ccc(S(N)(=O)=O)cc2)CC1
inhibition [1]: -0.9% (inactive)
inhibition (mutant strain inhibition): 3.52%

CCc1ccccc1N1C(=O)C2C3CC(=O)C(c4ccccc43)C2C1=O (stereo not given)
inhibition [1]: 5.26% (inactive)
inhibition (mutant strain inhibition): 3.48%

COc1cc(Cl)c(C)cc1NC(=O)CSc1nnc(-c2cccnc2)n1Cc1ccco1
inhibition [1]: 2.54% (inactive)
inhibition (mutant strain inhibition): 2.3%

Cc1cccc(NC(=S)N2CCCC(c3nc4ccccc4[nH]3)C2)c1 (stereo not given)
inhibition [1]: -10.4% (inactive)
inhibition (mutant strain inhibition): 0.82%

CC(=O)Oc1ccccc1C1=NN(C(C)=O)C(c2ccccc2)C1 (stereo not given)
inhibition [1]: -8.11% (inactive)
inhibition (mutant strain inhibition): 7.28%

CC(C)Cn1c(CN(Cc2ccccc2)Cc2ccccc2)nc2c1c(=O)n(C)c(=O)n2C
inhibition [1]: 85.5% (active)
inhibition (mutant strain inhibition): 23.3%

COc1ccc(S(=O)(=O)N(C)CC(=O)N2CCCC2)cc1Cl
inhibition [1]: -0.67% (inactive)
inhibition (mutant strain inhibition): 5.49%

CCNC(=S)NNC(=O)C1CCN(Cc2ccccc2)CC1
inhibition [1]: 2.38% (inactive)
inhibition (mutant strain inhibition): -10.7%

CC(=O)N/N=C(\C)c1ccc(Br)cc1Br
inhibition [1]: 13.2% (inactive)
inhibition (mutant strain inhibition): 10.1%

CC(=O)C1=C(O)C(=O)N(c2cccnc2)C1c1ccc([N+](=O)[O-])cc1 (stereo not given)
inhibition [1]: 2.65% (inactive)
inhibition (mutant strain inhibition): -8.89%

Fc1ccccc1C(c1nnnn1Cc1ccc2c(c1)OCO2)N1CCN(Cc2ccccc2)CC1 (stereo not given)
inhibition [1]: 15.4% (inactive)
inhibition (mutant strain inhibition): 18.9%

COC(=O)NC1(C(F)(F)F)NC(=O)N(C2CCCCC2)C1=O (stereo not given)
inhibition [1]: 6.22% (inactive)
inhibition (mutant strain inhibition): -5.73%

COc1cccc(N(Cc2nnc3n2CCCCC3)C(=O)Nc2ccccc2F)c1
inhibition [1]: 9.35% (inactive)
inhibition (mutant strain inhibition): 6.31%

O=C(c1cccnc1)N(c1cc2sc(=O)oc2c2ccccc12)S(=O)(=O)c1ccccc1
inhibition [1]: 69% (active)
inhibition (mutant strain inhibition): 25.4%

CCC1(C)Cc2c(sc3[nH]c(=S)n(Cc4ccccc4)c(=O)c23)CO1 (stereo not given)
inhibition [1]: 71% (active)
inhibition (mutant strain inhibition): -13.6%

Cc1ccc(NC(=O)N2CCC(c3nc4c(nnn4Cc4c(F)cccc4Cl)c(=O)[nH]3)CC2)cc1
inhibition [1]: -0.04% (inactive)
inhibition (mutant strain inhibition): 3.09%

N#C/C(=C(\O)C(F)(F)F)c1nnc2n1CCCCC2
inhibition [1]: 22% (inactive)
inhibition (mutant strain inhibition): 13.5%

O=C(COC(=O)CNS(=O)(=O)c1ccccc1)NC12CC3CC(CC(C3)C1)C2
inhibition [1]: 4.93% (inactive)
inhibition (mutant strain inhibition): -2.93%

Cc1[nH]c2ccccc2c1/C=C(/C#N)C(=O)NC(C)C
inhibition [1]: -14% (inactive)
inhibition (mutant strain inhibition): -5.17%

COc1cc(NC(=O)c2cccnc2SC)cc(OC)c1
inhibition [1]: -8.4% (inactive)
inhibition (mutant strain inhibition): -8.46%

S=C(NCc1ccc(Cl)cc1)NC12CC3CC(CC(C3)C1)C2
inhibition [1]: -4.06% (inactive)
inhibition (mutant strain inhibition): 3.59%

O=S(=O)(Cc1ccccc1)c1nc2ccccc2n1Cc1ccccn1
inhibition [1]: 23.5% (inactive)
inhibition (mutant strain inhibition): 10.5%

Cc1cccc(NC(=S)NCc2ccc3[nH]c4c(c3c2)CCCC4)c1
inhibition [1]: 75.3% (active)
inhibition (mutant strain inhibition): 51.7%

Cc1ccc(NC(=O)CSc2nnc(-c3cnccn3)n2Cc2ccco2)cc1C
inhibition [1]: -14.2% (inactive)
inhibition (mutant strain inhibition): -7.75%

COc1ccc(CN(C)C(=S)Nc2ccc(Cl)cc2Cl)cc1
inhibition [1]: 22.4% (inactive)
inhibition (mutant strain inhibition): 21.9%

CN(C)CCCN1C(=O)CSC1c1ccc([N+](=O)[O-])cc1 (stereo not given)
inhibition [1]: -4.48% (inactive)
inhibition (mutant strain inhibition): 1.39%

OC(c1nnc(-c2ccccc2)o1)c1cccs1 (stereo not given)
inhibition [1]: -15.8% (inactive)
inhibition (mutant strain inhibition): 5.68%

CNC(=O)CN1C(=O)c2ccccc2S1(=O)=O
inhibition [1]: 12.2% (inactive)
inhibition (mutant strain inhibition): -7.85%

Cc1nn(-c2ccccc2)c(Cl)c1/C=C/C(=O)c1ccc(O)cc1
inhibition [1]: -8.06% (inactive)
inhibition (mutant strain inhibition): 3.09%

COCC(C)NC(=O)CSc1nc2nn(-c3ccccc3)c(=O)c-2c2n1CCCCC2 (stereo not given)
inhibition [1]: 0.91% (inactive)
inhibition (mutant strain inhibition): -15.1%

CO/N=C/c1ccc(N2CCN(C(=O)c3cccc(Cl)c3)CC2)c([N+](=O)[O-])c1
inhibition [1]: 36.5% (inactive)
inhibition (mutant strain inhibition): 22.2%

Cn1c(=O)c2c(nc(SCC(=O)Nc3ccccc3N3CCCCC3)n2C)n(C)c1=O
inhibition [1]: 12.6% (inactive)
inhibition (mutant strain inhibition): -10.4%

CC(C)Oc1ccc(CCc2n[nH]c(=S)n2Cc2ccccc2)cc1
inhibition [1]: 13.3% (inactive)
inhibition (mutant strain inhibition): 0.86%

CCO[C@H]1OC(C(=O)N2CCCCCCC2)=C[C@@H](c2ccc(C(F)(F)F)cc2)[C@@H]1CCCO
inhibition [1]: -11% (inactive)
inhibition (mutant strain inhibition): 9.51%

COc1cccc(/C=N/Nc2cc(C)nc(-c3ccccc3O)n2)c1O
inhibition [1]: 51.6% (inactive)
inhibition (mutant strain inhibition): 48.3%

S=c1[nH]nc(-c2ccccc2)n1/N=C/c1c[nH]c2ccccc12
inhibition [1]: 1.16% (inactive)
inhibition (mutant strain inhibition): 0%

CCOC(=O)c1c(C)[nH]c2c1-c1ccccc1C(=O)C2=O
inhibition [1]: 46.9% (inactive)
inhibition (mutant strain inhibition): 15%

O=C(NCCOc1ccccc1)c1ccccc1
inhibition [1]: 3.33% (inactive)
inhibition (mutant strain inhibition): 5.23%

CN1CCCN(C(=O)C2CCCCC2)CC1
inhibition [1]: 2.94% (inactive)
inhibition (mutant strain inhibition): -4.71%

O=c1c2ccccc2nc2n1C1(CCCCC1)Cc1ccccc1-2
inhibition [1]: 61.2% (active)
inhibition (mutant strain inhibition): 9.31%

CSC1=N/C(=C\C=C\c2cccs2)C(=O)S1
inhibition [1]: 70.3% (active)
inhibition (mutant strain inhibition): 37.4%

CCc1cc(CNC(=O)CC2C(=O)NCCN2CC2CCCCC2)on1 (stereo not given)
inhibition [1]: 8.17% (inactive)
inhibition (mutant strain inhibition): -2.22%

Cc1cc(C)n(-c2nnc(N3CCN(c4ccccc4)CC3)nn2)n1
inhibition [1]: 12.1% (inactive)
inhibition (mutant strain inhibition): 10.8%

CC1(C)C2CCC1(C)C(OC(=O)CCn1ccnc1)C2 (stereo not given)
inhibition [1]: -4.41% (inactive)
inhibition (mutant strain inhibition): -8.76%

CCCCc1nc(NCCN)c(C#N)c2c1CSC(C)(C)C2
inhibition [1]: 85.3% (active)
inhibition (mutant strain inhibition): 31.7%
